hiPSC survival: enhancers of single-cell hiPSC survival, primary screen, ATPlite luminescence; 100% = ROCK inhibitor wells, 0% = DMSO; survival enhancement, % at 20 µM; 360,000 tested, 0.044% active; AID 602274, 2012; in the data active = survival enhancement above about 18%;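 note: cells exposed to compounds for 16 hours before the ATP read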
LGR2 antag: inhibitors of bursicon-induced LGR2 CRE-luciferase signal, primary screen, cell-based, HEK293, CRE-luciferase reporter, bursicon stimulation; Drosophila bursicon receptor LGR2 (rickets); bursicon-stimulated, 4 h; inhibition, % at 9.99 µM; 380,000 tested, 0.35% active; AID 720647, 2013;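 active = drop in luminescence signal, shown as inhibition above about 50% in the replicate tests, limit read from the data, passing the limit was not always enough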;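 note: agonist challenge used bursicon conditioned medium at about half maximal strength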
TWEAK-Fn14 inh: inhibitors of TWEAK-Fn14 signaling, primary screen, luciferase reporter cells, uHTS. 360,000 tested, 2% active. TWEAK-stimulated Fn14 reporter cells, luciferase luminescence, 8 h. inhibition, % at 10 µM. AID 1159606, 2016; in the data active = inhibition above about 50%
KKLEB tox: cytotoxicity in KKLEB CF airway cells, primary screen, cytotoxicity control for CF NF-kB inhibitor project, cell-based, uHTS, fluorescence assay plates. KKLEB CF airway cells viability, ATPlite luminescence, overnight; stronger effect = lower value; cells stimulated with P. aeruginosa culture filtrate. activity change (cytotoxicity), % at 5 µM. 360,000 tested, 0.36% active;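 active = corrected activity change at or below -50% at 5 µM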
HIF-2a block: HIF-2a reporter inhibitors, primary screen, luminescence, 786-0 RCC cells | 786-0 RCC cells HIF-2a reporter, luciferase luminescence, overnight | inhibition, % at 18.8 µM | 360,000 tested, 0.72% active;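 active = inhibition of the luminescence signal of 40% or more relative to plate controls, in a single-dose primary screen at 18.75 µM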
CF NFkB block: inhibitors of PAF-induced NF-kB signaling, primary screen, cell-based, GFP fluorescence, uHTS. KKLEB NF-kB-GFP reporter, GFP fluorescence overnight. inhibition, % at 5 µM. 360,000 tested, 0.86% active. AID 588850, 2011;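 active = at least 50% inhibition at 5 µM, scaled per plate between neutral and stimulator controls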;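 note: PAF is a Pseudomonas aeruginosa culture filtrate used as stimulus; plate controls were PAF-stimulated DMSO wells for no effect and unstimulated DMSO wells for full effect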
Active calls of the source: *; ? = inconclusive; / = not tested or not shown. Most compounds without a hit are left out; they make up all but 2.3% or so of the library.

SMILES	hiPSC survival	LGR2 antag	TWEAK-Fn14 inh	KKLEB tox	HIF-2a block	CF NFkB block
Cn1c(=O)c(C#N)c(-c2ccc(F)cc2)c2cc(C(=O)c3cc(Cl)cc(Cl)c3O)cnc21	0	9	57*	-24	-12	46
COc1ccc(S(=O)(=O)Nc2ccc3c(c2)C(=O)N([C@@H](C)CO)C[C@H](C)[C@H](CN(C)C(=O)Nc2ccc(C(F)(F)F)cc2)O3)cc1	/	-2	/	/	/	/
Cc1ccc(-c2ccc3c(c2)O[C@H](CN(C)C(=O)CN(C)C)[C@H](C)CN([C@@H](C)CO)S3(=O)=O)cc1	/	17	/	/	/	/
O=C(Cn1ncc(N2CCCC2)c(Cl)c1=O)c1ccc(Cl)cc1	-2	-41	-5	9	-163	6
CN(C)c1ccc(/C=N/N=C2/NC(=O)/C(=C/c3ccc([N+](=O)[O-])cc3)S2)cc1	-3	/	60*	-23	0	20
CC1CCN(C(=O)c2cc3c(ccc4ccccc43)o2)CC1	0	?	61*	-11	-53	-26
NC(=O)COC(=O)c1ccccc1Nc1ccc(SC(F)F)cc1	2	-26	-24	6	-139	-18
C[C@@H]1CN([C@@H](C)CO)C(=O)c2cccc(NC(=O)Nc3ccc(C(F)(F)F)cc3)c2O[C@@H]1CN(C)Cc1ccc(C(=O)Nc2ccccc2N)cc1	/	-20	/	/	/	/
CO[C@H]1CN(C)C(=O)c2cc(NC(=O)C3CC3)ccc2OC[C@@H](C)N(C(=O)CN2CCOCC2)C[C@H]1C	/	6	/	/	/	/
CCC(=O)N[C@H]1CC[C@H](CCNS(=O)(=O)c2ccc(Cl)cc2)O[C@@H]1CO	/	22	/	/	/	/
CCCCCCCC/C=C\CCCCCCCC(=O)NCCc1ccc(O)c(O)c1	-4	/	-11	6	18	59*
COc1cc(-c2c(C#N)c(N)nc(SCc3ccncc3)c2C#N)cc(OC)c1OC	-2	22	-27	-6	36	1
CCCC(C(=O)NC(C)(C)C)N(CC1CCCO1)C(=O)CNS(=O)(=O)c1ccc(F)cc1 (configuration not stated)	0	2	85*	-3	12	3
O=C1C=C(Nc2ccccc2O)c2ccccc2C1=O	-2	-2	17	-64*	-10	64*
C/C(=N\Nc1ccc(C(=O)O)cc1)c1ccc(Br)cc1	0	-24	66*	-1	-4	16
O=C(C[C@@H]1C=C[C@H](NC(=O)Nc2ccc3c(c2)OCO3)[C@H](CO)O1)NCc1ccc2c(c1)OCO2	/	14	/	/	/	/
C=CCn1c2ccccc2c2nnc(SCCCn3c(=O)[nH]c4ccccc43)nc21	0	/	60*	-2	28	-7
C[C@H](CO)N1C[C@H](C)[C@@H](CN(C)Cc2ccc3c(c2)OCO3)Oc2c(NC(=O)Nc3ccc(C(F)(F)F)cc3)cccc2C1=O	/	60*	/	/	/	/
NNC(=O)COc1ccc(F)cc1	-1	1	-8	-2	18	3
CCc1ccc(S(=O)(=O)/N=C2\C=C(NS(=O)(=O)c3ccccc3)C(=O)c3ccccc32)cc1	0	2	-6	-10	-63	69*
CC(C)c1cn(CC[C@@H]2CC[C@H](N)[C@@H](CO)O2)nn1	/	27	/	/	/	/
O=C1c2ccccc2C(=O)c2c1cccc2-n1nnc2ccccc21	0	-16	8	-14	5	-10
CC(=O)OCC(=O)C1(O)CCC2C3CCC4=CC(=O)CCC4(C)C3C(O)CC21C (configuration not stated)	4	-6	16	31	14	60*
CN1CCN(C(=O)C[C@H]2CC[C@@H](NC(=O)Cc3ccccn3)[C@@H](CO)O2)CC1	/	15	/	/	/	/
CCc1ccc(-c2nc(CSCC(=O)N3CCN(c4ncccn4)CC3)c(C)o2)cc1	1	4	51*	-8	39	-32
SMILES	hiPSC survival	LGR2 antag	TWEAK-Fn14 inh	KKLEB tox	HIF-2a block	CF NFkB block
CCCNC(=O)Nc1ccc2c(c1)C(=O)N(C)C[C@H](OC)[C@@H](C)CN(C(=O)c1ccccc1F)[C@H](C)CO2	/	9	/	/	/	/
Cc1ccc(S(=O)(=O)Nc2ccc3c(c2)C(=O)N([C@H](C)CO)C[C@@H](C)[C@@H](CN(C)C)O3)cc1	/	-5	/	/	/	/
C(=N\NC1=Nc2cccc3cccc1c23)/c1ccccn1	-2	-91	63*	-26	-214	51*
Cc1ccc(NC(=O)C2CCCC2)cc1Cl	0	-37	3	6	-38	12
O=C(O)c1cccc(NC2=C(Cl)C(=O)c3ccccc3C2=O)c1	-2	10	60*	-1	-81	-12
Cc1ccc(C2CC(=O)c3cnc(N4CCN(c5ccccc5)CC4)nc3C2)cc1 (configuration not stated)	-1	-7	58*	6	12	-5
COCCCNS(=O)(=O)c1ccc2[nH]c3c(c2c1)CCCCC3	0	-18	84*	12	6	-30
CN(C)c1ccc(/C=C/C(=O)c2ccc(O)cc2)cc1	-4	-69	-16	-12	-158	-28
CN(C)C(=O)C[C@H]1CC[C@H]2[C@@H](COC[C@H](O)CN2C(=O)c2ccncc2)O1	/	-13	/	/	/	/
CN1OC[C@@H]2CN(C(=O)C(C)(C)C)[C@H](c3cccc(Br)c3)C[C@@H]21	-1	-4	61*	18	-14	-28
O=C(OC(c1ccccc1)c1nccc2ccccc12)c1ccccc1 (configuration not stated)	0	?	98*	-12	-31	23
Cc1ccc([N+](=O)[O-])cc1Nc1nc(N2CCCC2)nc(N2CCCC2)n1	0	7	52*	-4	21	1
CC(=O)N1CCc2cc(Br)cc(S(=O)(=O)NCCCN(C)Cc3ccccc3)c21	-1	3	98*	-5	15	7
CO[C@@H]1CN(C)C(=O)c2cc(NS(=O)(=O)c3cn(C)cn3)ccc2OC[C@@H](C)N(CC2CC2)C[C@@H]1C	/	5	/	/	/	/
O=C(C[C@H]1CC[C@@H]2[C@H](COC[C@H](O)CN2Cc2cccc(Cl)c2)O1)NCC1CCCCC1	/	-1	/	/	/	/
CC(C)c1[nH]nc2c1C(c1cccnc1)C(C#N)=C(N)O2 (configuration not stated)	1	/	60*	-18	-1	13
Cc1nc2ccc(F)cc2cc1C(=O)NCC1CCCO1 (configuration not stated)	0	/	33	-89*	14	-7
CCOc1ccccc1CNc1ncnc2ccc(-c3c(C)noc3C)cc12	-1	3	82*	-25	-14	-108

High-throughput results deposited in PubChem by several laboratories.
